Laboratory results reported in PubChem BioAssay AID1611 (NINDS Approved Drug Screening Program, 2009).
Several values for one entry are separate records, joined by “and”; a condition that tells them apart may be missing. Identical values can stand only once.

Assay: HSE-luciferase reporter activators – cell-based (AID 1611)
Conditions: human cells, HSE-luciferase heat shock reporter; stronger effect = higher value

Compared with N=c1nc(N2CCCCC2)cc(N)n1O, Cc1ccc(S(=O)(=O)NC(=O)NN2CCCCCC2)cc1 is lower in fold change: 0.77 for the first, 0.73 for the second.

Compared with O=C1C[C@@H](c2ccc(O)cc2)Oc2cc(O)cc(O)c21, O=C(O)c1cc2cc(Cc3cccnc3)ccc2o1 is higher in fold change: 0.8 for the first, 0.83 for the second.

Going from CC(=O)Oc1cccc(O)c1 to CN(C)C(=O)Oc1cccc([N+](C)(C)C)c1, the fold change rises from 0.84 to 1.23.

Going from CC(=O)[C@@]1(O)CCC2C3C[C@H](C)C4=CC(=O)C=CC4(C)[C@@]3(F)[C@@H](O)C[C@@]21C (some centres undefined) to CO[C@H]1C[C@H](O[C@H]2[C@H](C)[C@@H](OC3O[C@H](C)C[C@H](N(C)C)[C@H]3O)[C@@H](C)C[C@]3(CO3)C(=O)[C@H](C)[C@@H](O)[C@@H](C)[C@@H](C)OC(=O)[C@@H]2C)O[C@@H](C)[C@@H]1O (some centres undefined), the fold change falls from 1.43 to 0.75.

First: CNCCC=C1c2ccccc2CCc2ccccc21
Second: CCN(CC)C(C)CN1c2ccccc2Sc2ccccc21 (centres undefined)
The fold change of the first is lower: 1.45 for the first, 1.55 for the second.

First: CC(C)COCC(CN(Cc1ccccc1)c1ccccc1)N1CCCC1 (centres undefined)
Second: CN(C)CCC(c1ccccc1)c1ccccn1 (centres undefined)
The fold change of the first is lower: 0.78 for the first, 1.7 for the second.

First: O=c1[nH]cc(F)c(=O)[nH]1
Second: Cn1c(=O)[nH]c2ncn(C)c2c1=O
The fold change of the first is lower: 0.52 for the first, 1.88 for the second.

Compared with O=C1OCCN1/N=C/c1ccc([N+](=O)[O-])o1, O=C1CCC(N2C(=O)c3ccccc3C2=O)C(=O)N1 (centres undefined) is lower in fold change: 1.79 for the first, 0.89 for the second.

Going from Cc1ccc(C(=O)c2ccc(CC(=O)O)n2C)cc1 to CC(C)(Oc1ccc(CCNC(=O)c2ccc(Cl)cc2)cc1)C(=O)O, the fold change falls from 279 to 1.4.

Going from NC[C@H]1O[C@H](O[C@H]2[C@H](O)[C@@H](O[C@H]3O[C@H](CO)[C@@H](O)[C@H](N)[C@H]3O)[C@H](N)C[C@@H]2N)[C@H](O)[C@@H](O)[C@@H]1O to NC[C@@H]1O[C@H](O[C@@H]2[C@@H](CO)OC(O[C@@H]3[C@@H](O)[C@H](N)C[C@H](N)[C@H]3OC3O[C@H](CN)[C@@H](O)[C@H](O)[C@H]3N)[C@@H]2O)[C@H](N)[C@@H](O)[C@@H]1O (some centres undefined), the fold change falls from 1.87 to 0.96.

Going from CCCCC1(COC(=O)CCC(=O)O)C(=O)N(c2ccccc2)N(c2ccccc2)C1=O to CCCN(CCC)S(=O)(=O)c1ccc(C(=O)O)cc1, the fold change falls from 0.82 to 0.78.

Going from CCCn1c(=O)c2[nH]c(C3CCCC3)nc2n(CCC)c1=O to O=C(O)CCCCC1SCC2NC(=O)NC21 (centres undefined), the fold change rises from 0.74 to 2.49.

Compared with CCN(CC)CC(=O)Nc1c(C)cccc1C, CCN(CC)CCNC(=O)c1cc(Cl)c(N)cc1OC is higher in fold change: 0.78 for the first, 1.24 for the second.

First: CCN(CC)CCOc1ccc2c(c1)C(=O)c1cc(OCCN(CC)CC)ccc1-2
Second: CCCCc1oc2ccccc2c1C(=O)c1cc(I)c(OCCN(CC)CC)c(I)c1
The fold change of the first is higher: 0.93 for the first, 0.84 for the second.

Going from O=C(O)c1ccccc1O to NNc1nncc2ccccc12, the fold change rises from 0.73 to 1.1.

Going from C=Cc1c(C)c2cc3[nH]c(cc4nc(cc5nc(cc1[nH]2)C(C)=C5CCC(=O)O)C(CCC(=O)O)=C4C)c(C)c3C=C to Cc1nnc(SCC2=C(C(=O)O)N3C(=O)[C@@H](NC(=O)Cn4cnnn4)[C@H]3SC2)s1, the fold change falls from 1.09 to 0.8.

Compared with CN[C@@H]1[C@H](OC2[C@H](O[C@H]3[C@H](O)[C@@H](O)[C@H](N=C(N)N)[C@@H](O)[C@@H]3N=C(N)N)O[C@@H](C)[C@]2(O)C=O)O[C@@H](CO)[C@H](O)[C@H]1O (some centres undefined), CC(C)CC(NC(=O)CCN)C(=O)O (centres undefined) is lower in fold change: 1.17 for the first, 1.04 for the second.

Going from CC(C)[N+]1(C)C2CC[C@@H]1CC(OC(=O)C(CO)c1ccccc1)C2 (some centres undefined) to CN(C)C(=O)Oc1ccc[n+](C)c1, the fold change rises from 0.91 to 1.31.

Compared with COc1ccc2cc3[n+](cc2c1OC)CCc1cc2c(cc1-3)OCO2, O=C(Cn1ccnc1[N+](=O)[O-])NCCO is lower in fold change: 1.07 for the first, 0.93 for the second.

For NCCCCCCNS(=O)(=O)c1cccc2c(Cl)cccc12, the fold change was 1.18 and 0.78.
